Results: PubChem BioAssay (Tox21)
Results filed as inconclusive are left out. Entries that show only a call come without a potency. Active and inactive are the calls of the source. The call rests on the fitted dose curve; in most records, active means well fitted cell-killing curve with a large enough effect in the repeat runs; inconclusive means weak or mixed curves; inactive means flat fitted curve, though single readings scatter.

assay: qHTS assay to identify small molecule antagonists of the TGF-beta/Smad signaling pathway - cell viability counter screen (AID 1346824); conditions: SBE-bla HEK293T viability, CellTiter-Glo luminescence; series mostly up to 76.8 µM; further: nearly all actives have a fitted effect of over 50% in size
Description: U.S. Tox21 Program National Center for Advancing Translational Sciences [NCATS] NIH Chemical Genomics Center [NCGC] U.S. Environmental Protection Agency [EPA] National Institutes of Environmental Health Sciences [NIEHS] National Toxicology Program [NTP] U.S. Food and Drug Administration [FDA] Tox21 Assay Overview: Transforming growth factor beta (TGF-beta) superfamily consists of a large number of structurally related dimeric proteins that act as hormones or local mediators in regulating a wide range of biological functions. This superfamily includes TGF-betas themselves, the bone morphogenetic proteins (BMPs) and the activins. These ligands induce oligomerization of serine/threonine receptor kinases and phosphorylate the cytoplasmic signaling molecules of Smad protein family. CellSensor SBE-bla HEK 293T cell line (Life Technologies, Carlsbad, CA), responsive to TGF-beta was used to screen Tox21 10K compound library for identification of agonists/antagonists of the Smad signaling pathway. This cell line contains a beta-lactamase reporter gene under control of the Smad binding element (SBE) stably integrated into HEK 293T cells. Also cytotoxicity of the compounds was tested in parallel by measuring the cell viability using CellTiter-Glo assay system in the same wells.
Tox21 Assay Protocol Summary: SBE-bla HEK 293T cells were dispensed at 4,000/well in 5 uL of assay medium into black wall/clear-bottom 1536-well plates using a Multidrop Combi (ThermoFisher Scientific, Waltham, MA) dispenser. After the assay plates were incubated at 37 C and 5% CO2 for an overnight, 23 nL of compounds dissolved in DMSO, positive controls or DMSO only was transferred to the assay plate by a Pintool station (Kalypsys, San Diego, CA). Compound transfer was followed by the addition of 1 uL of 0.25 ng/mL TGF-beta1 or assay buffer using two separate tips of Flying Reagent Dispenser (FRD, Aurora Discovery, San Diego, CA). The assay plates were incubated at 37 C and 5% CO2 for 5 hr. One uL of LiveBLAzer B/G FRET substrate (Life Technologies) was added using a Flying Reagent Dispenser (FRD, Aurora Discovery, San Diego, CA) and the plates were incubated at room temperature for 2 hr. Fluorescence intensity (405 nm excitation, 460 nm and 530 nm emissions) was measured using an Envision plate reader (PerkinElmer, Shelton, CT). For cytotoxicity read, 4 uL of CellTiter-Glo reagent (Promega Corporation, Madison, WI) was added to each well of the assay plates using FRD. After 30 min incubation at room temperature, the luminescence intensity was measured using ViewLux plate reader (PerkinElmer).

| SMILES | Potency |
| --- | --- |
| CCCCCCNC(=O)n1cc(F)c(=O)[nH]c1=O | inactive |
| COC(=O)C1=C(C)NC(C)=C(C(=O)O[C@@H]2CCCN(Cc3ccccc3)C2)[C@@H]1c1cccc([N+](=O)[O-])c1 | inactive |
| C[C@@H]1CN(CCCn2c3ccccc3c3ccccc32)C[C@H](C)N1 | inactive |
| CO/N=C(/C(=O)N[C@@H]1C(=O)N2C(C(=O)O)=C(COC(N)=O)CS[C@H]12)c1ccco1 | inactive |
| O=[N+]([O-])c1ccc(O/N=C/c2cc(Br)c(O)c(Br)c2)c([N+](=O)[O-])c1 | inactive |
| CC(C)c1nc(CN(C)C(=O)N[C@H](C(=O)N[C@@H](Cc2ccccc2)C[C@H](O)[C@H](Cc2ccccc2)NC(=O)OCc2cncs2)C(C)C)cs1 | inactive |
| CCC(=O)C1CC(C(C)C)CC=C1C (stereo not given) | inactive |
| CC(CN(C)C)C(C)(O)Cc1ccc(Cl)cc1 (stereo not given) | inactive |
| O=c1cc(-c2ccccc2)oc2cc(O)cc(O)c12 | inactive |
| CC1=Nc2ccc3ccccc3c2C1(C)C | inactive |
| Oc1cccc(Nc2ccccc2)c1 | inactive |
| Cc1ccc(C(C)(C)O)cc1 | inactive |
| CCOC(=O)c1ccc(C#Cc2ccc3c(c2)C(C)(C)CCS3)nc1 | inactive |
| CC(CO)CO | inactive |
| Oc1cc2c(cc1O)[C@H]1c3ccc(O)c(O)c3OC[C@@]1(O)C2 | inactive |
| CC(C)=CC(=O)C=C(C)C | inactive |
| OCCN1CCN(CCCN2c3ccccc3Sc3ccc(Cl)cc32)CC1 | inactive |
| CC1(C)[C@@H](OC(=O)CCC(=O)O)CC[C@]2(C)[C@H]3C(=O)C=C4[C@@H]5C[C@@](C)(C(=O)O)CC[C@]5(C)CC[C@@]4(C)[C@]3(C)CC[C@@H]12 | inactive |
| CCC(C)(C)OC | inactive |
| CN1CCCC(n2nc(Cc3ccc(Cl)cc3)c3ccccc3c2=O)CC1 (stereo not given) | inactive |

| SMILES | Potency |
| --- | --- |
| CC[C@]1(O)C[C@H]2CN(CCc3c([nH]c4ccccc34)[C@@](C(=O)OC)(c3cc4c(cc3OC)N(C=O)[C@H]3[C@@](O)(C(=O)OC)[C@H](OC(C)=O)[C@]5(CC)C=CCN6CC[C@]43[C@@H]65)C2)C1 | inactive |
| CCCCN(CCN(CCCC)C(=O)N1CCOCC1)C(=O)N1CCOCC1 | inactive |
| CC(C)=CCC1C(=O)N(c2ccccc2)N(c2ccccc2)C1=O | inactive |
| CC(C)C(O)(c1ccc(OC(F)(F)F)cc1)c1cncnc1 (stereo not given) | inactive |
| CCN(CC)CCNC(=O)COc1ccc(OC)cc1 | inactive |
| c1cc(N(CC2CO2)CC2CO2)ccc1Cc1ccc(N(CC2CO2)CC2CO2)cc1 (stereo not given) | inactive |
| O=C=Nc1ccc(Cl)c(Cl)c1 | inactive |
| c1ccc2c(c1)CCc1ccccc1N2 | inactive |
| Cc1cccc(N(C)C(=S)Oc2ccc3c(c2)CCC3)c1 | inactive |
| CN1CCCC(CC2c3ccccc3Sc3ccccc32)C1 (stereo not given) | inactive |
| CCc1ccccc1 | inactive |
| CC(=O)c1cc2ccccc2s1 | inactive |
| CCCCCCCCN | inactive |
| O=C1NC(=O)c2cc([N+](=O)[O-])ccc21 | inactive |
| Clc1cc(Cl)nc(Cl)n1 | inactive |
| C=C1C[C@@]23CC[C@H]4[C@@](C)(CCC[C@@]4(C)C(=O)O[C@@H]4O[C@H](CO)[C@@H](O)[C@H](O)[C@H]4O)[C@@H]2CC[C@]1(O[C@@H]1O[C@H](CO)[C@@H](O)[C@H](O[C@@H]2O[C@H](CO)[C@@H](O)[C@H](O)[C@H]2O)[C@H]1O[C@@H]1O[C@H](CO)[C@@H](O)[C@H](O)[C@H]1O)C3 | inactive |
| CCCCC(CC)CN (stereo not given) | inactive |
| C=C/C(C)=C/C/C=C(\C)CCC=C(C)C | inactive |
| CC(C)(c1ccccc1)c1ccccc1 | inactive |
| C[C@H]1c2cccc(O)c2C(O)=C2C(=O)[C@]3(O)C(O)=C(C(N)=O)C(=O)[C@@H](N(C)C)[C@@H]3[C@@H](O)[C@@H]21 | inactive |
